PubChem BioAssay AID743455 (The Scripps Research Institute Molecular Screening Center, 2014)
The list shows a part of the results. Active and inactive are the calls of the source.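 Rule for the calls: active = IC50 at or below 10 µM; inactive = IC50 above 10 µM.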

Assay: 535nm fluorescence optical interference, dose response, artefact control for HGIII-sPLA2 inhibitor project, biochemical, QFRET (AID 743455)
Settings: BODIPY FL product fluorescence interference, cell-free
With `Cc1cccc(-n2cnc(C(=O)NNC(=S)Nc3ccccc3)c2)n1` the IC50 was > 122 µM (inactive). In the case of `O=C(NNC(=S)Nc1ccc(Br)cc1Cl)c1ccco1`, the IC50 is reported as > 122 µM (inactive). In the case of `COc1ccc(Cl)cc1C(=O)NNC(=S)NC1CCCC1`, the IC50 is reported as > 122 µM (inactive). With `O=C(N/N=C/c1cc(Cl)cc([N+](=O)[O-])c1O)C(O)(c1ccccc1)c1ccccc1` the IC50 was > 122 µM (inactive). For `CC(C)CC(=O)NC(=S)NNC(=O)c1cccc([N+](=O)[O-])c1`, the IC50 was > 122 µM (inactive). For `O=C(NNC(=S)NC1CCCCC1)c1ccccc1Cl`, the IC50 was > 122 µM (inactive). With `O=C1C(=O)N(Cc2ccc(-c3ccsc3)cc2)c2ccc(OC(F)(F)F)cc21` the IC50 was > 122 µM (inactive). For `COc1ccc(C(=O)NC(=S)NNC(=O)c2c(-c3ccccc3)noc2C)cc1`, the IC50 was > 122 µM (inactive). In the case of `Cn1cc(Cl)c(C(=O)NNC(=S)Nc2cccc(Cl)c2)n1`, the IC50 is reported as > 122 µM (inactive). For `Cc1ccc2sc(NNC(=O)c3ccc4c(c3)OCCO4)nc2c1C`, the IC50 was > 122 µM (inactive). For `O=C(NNC(=S)Nc1ccc(F)cc1)[C@H]1C[C@@H]1c1ccccc1`, the IC50 was > 122 µM (inactive). With `C/C(=N\NC(=S)Nc1ccc(C)cc1)c1cc2ccccc2o1` the IC50 was > 122 µM (inactive). With `COc1ccc2c(c1)c(=Cc1ccc(N(C)C)cc1)c1cc(-c3ccccc3)[n+](C)n12` the IC50 was > 122 µM (inactive).
